From ChEMBL document CHEMBL1961873, “Compounds: GSK PKIS; Assays: Nanosyn kinase panel” (2012)

Columns and labels:
[1] = target: Leukocyte tyrosine kinase receptor (Homo sapiens) (UniProt P29376); details: at 1 µM;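 note: each value is the mean inhibition of LTK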
[2] = target: Tyrosine-protein kinase Lyn (Homo sapiens) (UniProt P07948); details: at 0.1 µM
[3] = target: Tyrosine-protein kinase Lyn (Homo sapiens) (UniProt P07948); details: at 1 µM
[4] = target: Tyrosine-protein kinase Lyn (Homo sapiens) (UniProt P07948); details: at 0.1 µM; remark: listed apart in the source
[5] = target: Tyrosine-protein kinase Lyn (Homo sapiens) (UniProt P07948); details: at 1 µM; remark: listed apart in the source
[6] = target: T1, Tyrosine-protein kinase Mer (Homo sapiens) (UniProt Q12866); details: at 0.1 µM
T1 sequence (whole entry): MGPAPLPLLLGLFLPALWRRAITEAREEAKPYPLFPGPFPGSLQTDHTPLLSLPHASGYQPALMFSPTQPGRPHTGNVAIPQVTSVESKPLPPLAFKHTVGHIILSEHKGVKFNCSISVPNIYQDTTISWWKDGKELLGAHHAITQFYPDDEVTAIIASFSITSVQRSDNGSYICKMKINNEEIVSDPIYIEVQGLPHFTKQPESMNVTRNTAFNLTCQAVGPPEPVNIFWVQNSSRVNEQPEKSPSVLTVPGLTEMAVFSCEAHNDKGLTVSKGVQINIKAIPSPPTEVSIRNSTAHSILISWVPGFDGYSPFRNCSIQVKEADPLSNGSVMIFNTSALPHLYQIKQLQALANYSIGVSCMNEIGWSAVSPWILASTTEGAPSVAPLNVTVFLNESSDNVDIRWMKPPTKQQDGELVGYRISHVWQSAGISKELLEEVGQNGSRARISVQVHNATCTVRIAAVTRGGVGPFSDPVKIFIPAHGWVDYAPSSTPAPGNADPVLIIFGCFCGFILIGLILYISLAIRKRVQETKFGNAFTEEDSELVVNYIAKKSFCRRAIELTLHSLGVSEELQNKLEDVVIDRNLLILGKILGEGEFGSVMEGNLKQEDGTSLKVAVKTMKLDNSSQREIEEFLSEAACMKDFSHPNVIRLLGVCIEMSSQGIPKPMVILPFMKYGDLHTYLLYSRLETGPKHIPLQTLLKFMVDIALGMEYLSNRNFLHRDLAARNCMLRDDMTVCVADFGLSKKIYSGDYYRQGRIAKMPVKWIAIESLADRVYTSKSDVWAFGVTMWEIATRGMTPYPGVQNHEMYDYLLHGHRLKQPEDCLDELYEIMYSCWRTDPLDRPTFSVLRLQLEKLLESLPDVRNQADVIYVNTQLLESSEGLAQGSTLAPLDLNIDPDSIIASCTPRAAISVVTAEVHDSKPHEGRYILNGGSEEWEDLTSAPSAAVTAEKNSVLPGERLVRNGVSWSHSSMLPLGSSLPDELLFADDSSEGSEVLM

[7] = target: T1, Tyrosine-protein kinase Mer (Homo sapiens); details: at 1 µM
[8] = target: Hepatocyte growth factor receptor (Homo sapiens) (UniProt P08581); details: at 0.1 µM
Chain of Hepatocyte growth factor receptor (Homo sapiens) (P08581 whole entry): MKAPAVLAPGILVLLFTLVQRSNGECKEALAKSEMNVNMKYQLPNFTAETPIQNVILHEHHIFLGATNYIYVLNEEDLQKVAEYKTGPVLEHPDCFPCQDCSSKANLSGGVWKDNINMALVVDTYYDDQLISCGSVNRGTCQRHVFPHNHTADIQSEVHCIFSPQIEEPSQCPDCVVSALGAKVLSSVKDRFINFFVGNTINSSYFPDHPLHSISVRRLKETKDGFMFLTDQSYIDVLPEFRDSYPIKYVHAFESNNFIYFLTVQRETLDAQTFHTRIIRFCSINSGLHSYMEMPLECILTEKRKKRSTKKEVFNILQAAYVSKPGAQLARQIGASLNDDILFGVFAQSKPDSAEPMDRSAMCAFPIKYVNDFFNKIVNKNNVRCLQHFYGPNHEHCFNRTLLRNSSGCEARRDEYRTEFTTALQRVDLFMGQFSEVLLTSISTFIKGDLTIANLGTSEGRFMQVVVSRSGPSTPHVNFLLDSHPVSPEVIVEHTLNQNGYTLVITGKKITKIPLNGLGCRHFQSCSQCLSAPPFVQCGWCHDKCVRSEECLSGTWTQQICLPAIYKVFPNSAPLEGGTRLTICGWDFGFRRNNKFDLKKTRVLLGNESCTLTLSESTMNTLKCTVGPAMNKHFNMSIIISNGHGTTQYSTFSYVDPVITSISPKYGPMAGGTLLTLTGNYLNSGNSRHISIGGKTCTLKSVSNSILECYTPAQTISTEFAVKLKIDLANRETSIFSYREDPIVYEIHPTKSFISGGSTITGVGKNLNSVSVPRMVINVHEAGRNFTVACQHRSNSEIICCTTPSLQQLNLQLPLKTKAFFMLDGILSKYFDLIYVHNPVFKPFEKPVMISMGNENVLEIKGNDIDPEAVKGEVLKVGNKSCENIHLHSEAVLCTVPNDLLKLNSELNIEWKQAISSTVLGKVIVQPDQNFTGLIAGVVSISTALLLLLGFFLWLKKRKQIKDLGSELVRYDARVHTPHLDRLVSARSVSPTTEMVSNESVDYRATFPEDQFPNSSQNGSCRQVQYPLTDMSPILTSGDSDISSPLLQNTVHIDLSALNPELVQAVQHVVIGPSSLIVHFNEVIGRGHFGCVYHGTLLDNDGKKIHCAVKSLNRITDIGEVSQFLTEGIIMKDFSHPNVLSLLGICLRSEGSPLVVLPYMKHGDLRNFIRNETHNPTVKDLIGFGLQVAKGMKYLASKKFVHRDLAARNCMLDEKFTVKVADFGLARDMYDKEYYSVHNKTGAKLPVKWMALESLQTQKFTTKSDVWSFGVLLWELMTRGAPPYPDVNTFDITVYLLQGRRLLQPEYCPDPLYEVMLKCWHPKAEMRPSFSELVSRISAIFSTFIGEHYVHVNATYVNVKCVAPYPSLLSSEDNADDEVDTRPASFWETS

[9] = target: Hepatocyte growth factor receptor (Homo sapiens) (UniProt P08581); details: at 1 µM
[10] = target: T2, Muscle, skeletal receptor tyrosine-protein kinase (Homo sapiens) (UniProt O15146); details: at 0.1 µM;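 note: values are mean inhibition of MuSK from the GSK PKIS kinase screening panel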
T2 sequence (whole entry): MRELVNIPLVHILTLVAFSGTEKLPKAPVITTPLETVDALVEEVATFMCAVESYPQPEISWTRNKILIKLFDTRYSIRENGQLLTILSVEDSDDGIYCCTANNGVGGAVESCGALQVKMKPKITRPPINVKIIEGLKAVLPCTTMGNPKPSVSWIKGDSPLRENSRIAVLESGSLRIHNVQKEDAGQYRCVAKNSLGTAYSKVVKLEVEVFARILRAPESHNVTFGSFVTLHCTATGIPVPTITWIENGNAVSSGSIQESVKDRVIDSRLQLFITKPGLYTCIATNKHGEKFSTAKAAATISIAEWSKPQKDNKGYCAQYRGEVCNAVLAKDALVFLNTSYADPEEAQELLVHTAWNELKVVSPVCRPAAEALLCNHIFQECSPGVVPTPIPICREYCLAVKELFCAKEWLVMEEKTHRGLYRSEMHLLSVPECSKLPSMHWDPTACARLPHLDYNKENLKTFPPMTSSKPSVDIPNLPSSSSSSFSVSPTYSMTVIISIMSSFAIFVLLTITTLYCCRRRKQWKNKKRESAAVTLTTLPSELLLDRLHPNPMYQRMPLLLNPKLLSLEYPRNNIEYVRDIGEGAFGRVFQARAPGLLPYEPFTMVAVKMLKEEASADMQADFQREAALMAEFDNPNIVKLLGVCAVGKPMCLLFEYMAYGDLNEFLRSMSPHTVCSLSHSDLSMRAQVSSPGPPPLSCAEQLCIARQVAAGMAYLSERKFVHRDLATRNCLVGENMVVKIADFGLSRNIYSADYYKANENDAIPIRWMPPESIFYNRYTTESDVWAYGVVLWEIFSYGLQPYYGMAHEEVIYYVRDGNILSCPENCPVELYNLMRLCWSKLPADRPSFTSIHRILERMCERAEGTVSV

Chain of Tyrosine-protein kinase Lyn (Homo sapiens) (P07948 2-512 limits assumed): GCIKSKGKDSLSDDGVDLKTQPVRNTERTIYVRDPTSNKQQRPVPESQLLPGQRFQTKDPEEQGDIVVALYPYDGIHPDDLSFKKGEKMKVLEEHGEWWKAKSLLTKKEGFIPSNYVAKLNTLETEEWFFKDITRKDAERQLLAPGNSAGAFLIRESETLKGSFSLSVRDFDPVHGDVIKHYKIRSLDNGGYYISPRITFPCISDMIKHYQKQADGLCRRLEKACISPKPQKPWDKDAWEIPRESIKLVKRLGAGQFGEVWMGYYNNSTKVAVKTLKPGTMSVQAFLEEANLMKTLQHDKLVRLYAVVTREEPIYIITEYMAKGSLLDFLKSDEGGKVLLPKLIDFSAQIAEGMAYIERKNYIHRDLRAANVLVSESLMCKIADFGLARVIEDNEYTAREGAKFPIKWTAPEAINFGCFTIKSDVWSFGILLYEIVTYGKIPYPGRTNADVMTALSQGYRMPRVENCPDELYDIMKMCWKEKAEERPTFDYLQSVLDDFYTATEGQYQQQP
Chain of Leukocyte tyrosine kinase receptor (Homo sapiens) (P29376 whole entry): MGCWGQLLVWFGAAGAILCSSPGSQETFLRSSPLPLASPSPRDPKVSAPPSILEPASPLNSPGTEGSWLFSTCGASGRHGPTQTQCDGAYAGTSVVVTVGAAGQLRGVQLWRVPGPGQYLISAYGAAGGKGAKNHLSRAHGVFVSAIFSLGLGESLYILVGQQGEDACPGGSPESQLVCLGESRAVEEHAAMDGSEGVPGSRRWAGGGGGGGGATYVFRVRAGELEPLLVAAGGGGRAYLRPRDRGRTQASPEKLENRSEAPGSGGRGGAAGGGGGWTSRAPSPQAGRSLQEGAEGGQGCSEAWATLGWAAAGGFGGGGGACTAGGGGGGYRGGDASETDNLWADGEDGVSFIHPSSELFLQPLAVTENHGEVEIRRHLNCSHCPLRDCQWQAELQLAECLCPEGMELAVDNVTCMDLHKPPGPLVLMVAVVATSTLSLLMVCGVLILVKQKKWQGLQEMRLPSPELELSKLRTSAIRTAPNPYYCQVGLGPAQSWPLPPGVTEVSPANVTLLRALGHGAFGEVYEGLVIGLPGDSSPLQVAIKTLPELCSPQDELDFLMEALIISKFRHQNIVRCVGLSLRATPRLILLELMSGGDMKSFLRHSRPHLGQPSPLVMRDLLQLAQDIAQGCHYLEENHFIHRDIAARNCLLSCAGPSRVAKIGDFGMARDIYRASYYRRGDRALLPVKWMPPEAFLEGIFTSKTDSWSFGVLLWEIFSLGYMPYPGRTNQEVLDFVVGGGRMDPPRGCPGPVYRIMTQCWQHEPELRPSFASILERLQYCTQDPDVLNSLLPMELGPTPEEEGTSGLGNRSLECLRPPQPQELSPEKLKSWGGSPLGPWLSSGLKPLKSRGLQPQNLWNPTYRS

SMILES | inhibition [1] | inhibition [2] | inhibition [3] | inhibition [4] | inhibition [5] | inhibition [6] | inhibition [7] | inhibition [8] | inhibition [9] | inhibition [10]
COc1cc2c(cc1Nc1nc(N3CCc4ccccc43)c3cc[nH]c3n1)N(C(=O)CN(C)C)CC2 | 89.9% | 1.75% | 1.39% | 0.29% | 1.23% | 1.28% | 0.11% | 2.24% | -6.58% | -0.85%
CCn1c(-c2nonc2N)nc2c(N3CCCC3)nccc21 | -0.6% | 1.31% | -0.07% | 1.13% | 0.52% | 0.24% | 1.56% | -3.32% | -1.91% | 1.25%
O=C1NC(=O)C(N2CCc3ccccc32)=C1c1ccc(Cl)cc1 | 1.64% | 6.82% | 6.94% | 5.14% | 4.26% | 4.06% | 6.47% | -1.68% | 7.33% | 2.09%
CC1=C(C(=O)Nc2ccc3[nH]ncc3c2)C(c2ccc3ccccc3c2)CC(=O)N1 (stereo not given) | 3.95% | 6.74% | 30.8% | 4.2% | 26.2% | 0.87% | 2.79% | 8.81% | 40.3% | 2.08%
CNC(=O)c1cncc(/C=C/c2c(Cl)cccc2Cl)c1 | 5.04% | 11.1% | 48.7% | 7.62% | 43.5% | 2.3% | 2.24% | 2.67% | 1.88% | 3.75%
CCn1c(-c2nonc2N)nc2c(C#CC(C)(C)O)nc(CN3CCCC3)cc21 | -0.04% | -1.54% | 0.2% | -1.39% | 0.5% | -0.28% | 0.18% | 5.85% | 5.28% | 0.58%
Cc1nnc(-c2ccc(C)c(-c3ccc(C(=O)Nc4cccc(C#N)c4)cc3)c2)o1 | 1.76% | 3.98% | 6.36% | 2.18% | 5.78% | 0.8% | 2.51% | 3.66% | -0.54% | 2.58%
CC(C)=Cc1cccc2c1/C(=N/Nc1ccc(S(N)(=O)=O)cc1)C(=O)N2 | 11.3% | 6.78% | 35.8% | 5.19% | 29.9% | 0.25% | 3.48% | -0.76% | 19.6% | 7%
O=C1NC(=O)C(c2ccc(Cl)cc2)=C1Nc1ccc(Cl)c(C(=O)O)c1 | -0.2% | 0.02% | -0.5% | -2.02% | -0.81% | 1.27% | 0.08% | -1.14% | -0.38% | -1.83%
CCn1c(-c2nonc2N)nc2c(C#CC(C)(C)O)nc(OC[C@@H](N)c3ccccc3)cc21 | 9.21% | -0.29% | 1.01% | -1.22% | 0.53% | -0.92% | 0.47% | -2.86% | -4.52% | -0.69%
Cc1cccc(-c2n[nH]cc2-c2ccc3ncccc3n2)n1 | 0.08% | 0.89% | 7.91% | 0.34% | 7.01% | -0.08% | 0.84% | 2.89% | -1.62% | 0.64%
CC1=C(C(=O)Nc2ccc3[nH]ncc3c2)C(c2ccc(F)cc2)NC(=O)N1 (stereo not given) | 1.52% | 2.06% | 2.69% | 0.99% | 1.73% | 1.43% | 0.93% | 3% | 14.9% | 1.49%
COc1ccccc1Nc1ncc(-c2ccccc2)o1 | 4.49% | 5.91% | 8.44% | 3.58% | 5.77% | 0.01% | 1.66% | 10.1% | 1.27% | 4.33%
COc1cc2ncn(-c3cc(O[C@@H](C)c4ccccc4Cl)c(C(N)=O)s3)c2cc1OC | 4.56% | 6.39% | 28.6% | 4.74% | 22% | 4.25% | 10.3% | 4.76% | 3.23% | 2.77%
CC(=O)Nc1cccc(C#Cc2cncnc2Nc2ccc(OCc3cccc(F)c3)c(Cl)c2)n1 | 1.48% | 0.69% | 4.88% | 0.67% | 3.79% | -0.16% | 0.67% | -2.7% | 2.91% | 2.44%
NCc1ccc(-c2nc(-c3ccc(Cl)c(O)c3)c(-c3ccncc3)[nH]2)cc1 | 1.88% | 6.73% | 42.8% | 4.81% | 37.1% | -0.12% | 6.1% | 5.53% | 14.5% | 0.08%
CS(=O)(=O)Nc1ccc(N/C=C2\C(=O)Nc3ccccc32)cc1 | 3.76% | 0.65% | 12.1% | -0.91% | 11.3% | -0.15% | 3.63% | -4.32% | -0.23% | 2.12%
